# Reference: ChEMBL document CHEMBL3988442, “University of Dundee, Small-Polar-MMV Screening Library” (2021)
# Out of some 48,000 compounds screened, about 13,000 (27%) showed an effect of 50% or more. Some of the results follow.
# Test system: Wolbachia pipientis
# Test: Anti-Wolbachia Cell-Based Screen
# Format: functional
# Design: scale not given: in the data most compounds retested in dose-response had high values
# Details: 5 µM
row,Structure (SMILES),Percent Effect
1,Cc1oncc1C(=O)N1CC[C@H]2[C@H](C[C@@H](CN(C)C)N2CC2CC2)C1.O=C(O)C(F)(F)F.O=C(O)C(F)(F)F,105.6%
2,CS(=O)(=O)N1CCN(C(=O)c2cnn3c2OCCC3)CC1,124.7%
3,Cc1ccc(NC(=O)CN2CCOCC2)c(F)c1,133.3%
4,Cc1cc(C)n(CC2CCCN2C(=O)c2c[nH]c(=O)c(Cl)c2)n1 (configuration not stated),130%
5,O=C(NCCNC(=O)C1CCN(CC(F)(F)F)CC1)c1ccoc1,16.83%
6,O=C(c1ccc(CN2CC(n3cccn3)C2)cc1)N1CCCC1,6.953%
7,CC(C1CC1)N(C)Cc1nnc(-c2ccco2)o1 (configuration not stated),-0.554%
8,Cc1nc(CN2C[C@@H]3CCCO[C@@H]3[C@H](NC(=O)CC3CC3)C2)cs1.O=C(O)C(F)(F)F,-2.843%
9,CCc1ccc2nc(C)cc(C(=O)N[C@@H]3CNC[C@H]3O)c2c1,-12.87%
10,Fc1ccc(CN2CCC3(CCN(Cc4nccs4)CC3)C2)cc1.O=C(O)C(F)(F)F.O=C(O)C(F)(F)F,-8.456%
11,CSCCC(NC(N)=O)C(=O)Nc1ccc(-n2cccn2)nc1 (configuration not stated),-4.081%
12,CS(=O)(=O)C1CCN(S(=O)(=O)c2ccc(F)c(F)c2)C1 (configuration not stated),88%
13,CNCC(=O)Nc1cccc(-c2cnc(NCCS(C)(=O)=O)nc2)c1,116.8%
14,O=C(c1cnc2ccccn12)N1CCCC(c2ccn[nH]2)C1 (configuration not stated),107.7%
15,Cc1nc(C(C)C)sc1C(=O)N1CCC(N2CCSCC2)CC1,96.22%
16,CN(Cc1nc(-c2cccnc2)no1)C(=O)c1cnc2n1CCCC2,-9.583%
17,CCN(Cc1cccc(C)c1)Cc1nc2c(cnn2C)c(=O)[nH]1,145.1%
18,CC(=O)N1CCc2c(nc(N(C)C)nc2NCCc2cccs2)C1,30.52%
19,O=C(NCc1ccco1)[C@@H]1CCO[C@@H]2CCN(c3ccncn3)C[C@H]21.O=C(O)C(F)(F)F,-22.24%

row,Structure (SMILES),Percent Effect
1,O=C1NCCCCC1NC(=O)N1CCc2ccccc21 (configuration not stated),-9.694%
2,Cc1noc(C)c1C(=O)N(C)C(C)c1cccnc1 (configuration not stated),4.505%
3,CC(=O)N1CCC(NC(=O)CN2CCCc3c(C)ccc(F)c32)CC1,97.89%
4,COCC(=O)N1CCCN(c2ncnc3c2CCNCC3)CC1,1.266%
5,Cn1cc(CN2CCc3ncn(C)c3C2COCc2ccccc2)cn1 (configuration not stated),0.114%
6,O=C(c1ccc2c(c1)[nH]c(=O)n2C1CCCC1)N1CCSCC1,1.159%
7,CC(Cc1cn(CCc2nnn[nH]2)nn1)c1ccccc1 (configuration not stated),103.4%
8,Cc1ccc(CNC(=O)Nc2nncs2)cn1,108.3%
9,O=C1CCC(C(=O)N2CCC(Cn3cc(C4CCCC4)nn3)CC2)=NN1,-1.401%
10,Cc1cc(N2CCCC(O)CC2)n2nc(C)c(C)c2n1 (configuration not stated),-2.095%
11,Cc1csc2ncc(-c3ccnc(N4CCN(C)CC4)n3)c(=O)n12,4.781%
12,Cc1cccc2c1nc1n2[C@@H](CNC(=O)c2cnccn2)COC1,-0.5308%
13,COC1COC2(CCN(C(=O)c3ncccn3)CC2)C1 (configuration not stated),-17.92%
14,CC(C)[C@@H](C)NC(=O)N1CCn2nc(C(=O)NCCN(C)C)cc2C1,-12.94%
15,CC(NC1(CNC(=O)NC2CC2)CCOCC1)c1ccccc1 (configuration not stated),5.387%
16,CCOCC(=O)N1CCCn2c(CN3CCOCC3)nnc2C1,89.68%
17,CC(C)C(=O)N1CCC2(CN(CC3CCCC3)C2)C1.O=C(O)C(F)(F)F,-3.433%
18,O=C(c1ccoc1)N1CCc2ncnc(NCc3ccccn3)c2CC1,2.356%
19,O=C(O)C(F)(F)F.O=S(=O)(c1cccs1)N1CCCn2cnc(CN3CCCC3)c2C1,-2.227%

row,Structure (SMILES),Percent Effect
1,CC(C)N(CCO)C(=O)C1CCC(=O)N(CCc2ccc(Cl)cc2)C1 (configuration not stated),-6.406%
2,Cc1nc(CN2CCCn3cnc(COC(C)C)c3C2)cs1.O=C(O)C(F)(F)F,6.346%
3,COc1cccc(CN2CC[C@H](c3nnc(-c4ccco4)o3)C2)c1,18.39%
4,O=C(Nc1ccccc1C(=O)NCCN1CCOCC1)c1ccco1,0.2432%
5,CN(CC1CCCO1)C1CCN(CCc2ccccn2)CC1 (configuration not stated),4.903%
6,COc1cc(N2CC[C@@H]3O[C@@H](c4ccnc(C)n4)C[C@H]3C2)ncn1,-12.7%
7,Nc1c(Cl)cnn1C1CCN(Cc2ccccc2)C1 (configuration not stated),-6.784%
8,CCc1nnsc1C(=O)N1CCCN(Cc2cnn(C)c2)CC1,1.125%
9,Cn1c(=O)ccn(CC(=O)Nc2cccnc2)c1=O,18.35%
10,CCC[C@@H]1CN(Cc2cc3c(cc2OC)OCCO3)C[C@H]1C(=O)O,-0.5486%
11,COc1ccc(-n2ccnc2-c2cnc(N(C)C)nc2)cc1OC,-6.365%
12,COc1ccc(NC(=O)N2CCC3(CC2)NC(=O)CC3C(=O)O)cc1Cl (configuration not stated),-5.291%
13,CCN(CC)c1nc(C)cc(C(=O)Nc2cccc(C(N)=O)c2)n1,132.2%
14,Oc1cccc(-c2cc(CC3(N(CC4CC4)CC4CC4)COC3)no2)c1,2.791%
15,COCc1cc(N2CCN(c3ccc(Cl)cn3)CC2)n2nccc2n1,-13.5%
16,c1cnnc(N2CCCC(NCc3ccc(-n4cccn4)cc3)C2)c1 (configuration not stated),-2.089%
17,COCc1nc2cc(NCc3ccc(C)o3)ccc2o1,-0.6949%
18,O=C(NC1(c2nccs2)CCCC1)c1[nH]nc(C2CC2)c1Cl,-0.1495%
19,COCCN1CCn2cc(CNC(=O)C3CCC3)nc2C1,-2.168%
